SMN2 splice up: qHTS Assay for Enhancers of SMN2 Splice Variant Expression | HEK293 SMN2-luciferase splicing reporter, luminescence, 30-36 h | Potency, µM (series often up to 46.1 µM), without a hit: at the top dose activity change, positive = activation, usual class: activators | actives 2.8% (n = 210,000) | AID 1458, 2008; note: % of control where 0% means no effect; nearly all actives have a fitted effect of over 55% in size
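qHTS luciferase splicing reporter: luminescence rises when SMN2 exon 7 is included in transfected HEK293 cells. Compound exposure lasted 30-36 h at 37C, with 4.5 mM final sodium butyrate as control, followed by a ONE-Glo read.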
ELG1 genotoxic: qHTS screen for small molecules that induce genotoxicity in human embryonic kidney (HEK293T) cells expressing luciferase-tagged ELG1; AID 504466, 2011; HEK293T ELG1-luciferase reporter, luminescence, 16 h; Potency, µM (titrated, usually from 46 µM), for inactives: top-dose activity change, positive = activation, most hits filed as activators; actives 1.3% (n = 330,000); note: % of control where 0% means no effect; nearly all actives have a fitted effect of over 60% in size
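Reporter readout depends on ELG1 protein level, which increases with genetic stress. After 16 hr compound exposure at 37 °C, luciferase activity was quantified using ONE-Glo.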
NPC1 promoter act: qHTS Assay for NPC1 Promoter Activators; Huh7 NPC1 promoter luciferase reporter, 24 h; Potency, µM (series often up to 9.22 µM), for inactives: at the highest dose activation, most hits filed as activators; actives 2.4% (n = 320,000); AID 485313, 2010; note: % of control where 0% means no effect; nearly all actives have a fitted effect of over 60% in size
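In 1536-well qHTS, Huh7 cells harboring an NPC1 promoter–luciferase construct received compound for 24 h; activation was quantified by luminescence following luciferase reagent addition.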
Rab9 promoter act: qHTS Assay for Rab9 Promoter Activators. Huh7 Rab9 promoter-luciferase reporter, luminescence, 24 h. Potency, µM (doses to about 9.22 µM), for the others: top-dose activation, negative = inhibition, most hits filed as activators. actives 2.8% (n = 320,000). AID 485297, 2010; note: % of control where 0% means no effect; nearly all actives have a fitted effect of over 60% in size
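Cell-based reporter: Huh7 stable for Rab9 promoter-driven luciferase, plated in reduced-serum medium with 10% FBS at 1500 cells/well, compound-treated 24 h at 37 °C, luminescence read after 10 min reagent.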
KinaseGlo FLuc: Counterscreen for Luciferase (Kinase-Glo TM) Inhibition; Kinase-Glo luciferase, ATP luminescence, 8 min; Potency, µM (top dose mostly 38.3 µM), without a hit: at the top dose activity change, negative = inhibition, usual class: inhibitors; actives 0.28% (n = 200,000); note: % is set by controls: 0 for no effect and ±100 for the full control effect; nearly all actives have a fitted effect of over 60% in size
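Kinase-Glo luciferase light output from ATP and luciferin was measured with 10 uM ATP, within the enzyme's linear range. Buffer: 50 mM imidazole pH 7.2, 50 mM KCl, 7 mM MgCl2, 0.01% Tween 20, 0.05% BSA; luminescence read after 8 min at ambient temperature.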
FLuc modulator: qHTS profiling assay for firefly luciferase inhibitor/activator using purifed enzyme and Km concentrations of substrates (counterscreen for miR-21 project); Potency, µM (highest dose often 57.5 µM), for the others: at the highest dose activity change, negative = inhibition, hits mostly inhibitors; Luciferin 4-monooxygenase (Photinus pyralis), P08659; purified FLuc, Km substrates, luminescence inhibition; actives 6.9% (n = 360,000);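 note: plate controls were vehicle for no effect and reference inhibitor for full effect; nearly all actives have a fitted effect of over 55% in size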
Target sequence (P08659 whole entry, looked up): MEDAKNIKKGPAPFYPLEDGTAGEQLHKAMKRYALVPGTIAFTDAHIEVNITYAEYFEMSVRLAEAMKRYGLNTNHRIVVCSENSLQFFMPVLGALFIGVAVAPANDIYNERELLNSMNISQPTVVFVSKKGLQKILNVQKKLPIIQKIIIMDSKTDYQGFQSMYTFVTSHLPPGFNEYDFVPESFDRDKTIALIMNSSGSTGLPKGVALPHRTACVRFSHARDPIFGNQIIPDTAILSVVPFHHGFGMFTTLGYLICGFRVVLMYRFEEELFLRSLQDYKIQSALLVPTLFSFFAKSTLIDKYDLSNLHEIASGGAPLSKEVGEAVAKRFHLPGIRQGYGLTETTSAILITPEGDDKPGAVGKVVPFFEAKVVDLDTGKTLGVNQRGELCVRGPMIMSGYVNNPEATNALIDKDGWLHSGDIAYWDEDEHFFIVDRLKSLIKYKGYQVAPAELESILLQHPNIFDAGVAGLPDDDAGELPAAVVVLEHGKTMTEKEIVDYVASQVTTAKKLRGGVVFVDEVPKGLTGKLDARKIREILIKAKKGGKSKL
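Purified P. pyralis luciferase (10nM final) with 10uM D-luciferin and 10uM ATP (Km levels) in 50mM Tris acetate pH 7.5, 10mM Mg acetate, 0.01% Tween-20, 0.05% BSA; qHTS 6-point titration, ~60 µM downward; luminescence read.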
* hit, by the source's call; ? = inconclusive; · = no result shown; [ ] = remark or other dose. An excerpt weighted towards active compounds, which were near 7.5% of everything screened. Calls come from the whole dose curve; as a rule, active = well fitted curve in the direction sought with a large enough effect; inconclusive = small, poorly fitted or top-dose-only effect, or another doubt; inactive = no such curve, though single readings can be large; an effect the other way counts as inactive or inconclusive. Potency is the fitted concentration of half-maximal effect.

SMILES | SMN2 splice up | ELG1 genotoxic | NPC1 promoter act | Rab9 promoter act | KinaseGlo FLuc | FLuc modulator
Cc1ccc(NC(=O)CN(C)S(=O)(=O)c2ccc(Cl)s2)c(O)c1 | · | 10% | ? | 22% | · | ?
CCc1ccc(-c2cc(C(=O)O)c3ccccc3n2)s1 | · | 16% | 2µM* | 1.4µM* | · | 0.54µM*
O=C(O)CN1C(=O)/C(=C/c2cccc(Cl)c2)Oc2ccccc21 | · | -1% | -5% | 3% | · | 13µM*
Cc1ccc(C(=O)COC(=O)c2cccc(NC(=O)c3ccc([N+](=O)[O-])cc3[N+](=O)[O-])c2)cc1 | ? | ? | 0.4µM* | 1.4µM* | -8% | 0.11µM*
O=C(NNc1nc2ccccc2s1)c1ccccc1F | 0% | -2% | 7% | 2% | -2% | -1%
CC(=O)c1ccc(OCc2cc(C(=O)N(C)Cc3cc(C)no3)no2)cc1 | · | 12% | 16% | 23% | · | ?
Cc1cc(C)c(S(=O)(=O)OC[C@H]2C=CC[C@@H](CCC[C@H]3O[C@H](C(=O)OC(C)C)CC[C@@H]3C)O2)c(C)c1 | 12% | · | · | · | 1% | ·
CC(=O)n1nc(-c2ccc(Cl)cc2)nc1NCc1ccco1 | · | 21µM* | ? | 2.8µM* | 2% | -5%
COc1cc(SC)ccc1C(=O)Nc1ccon1 | ? | ? | ? | 2.8µM* | -3% | 13µM*
Nc1ccc(C(=O)Nc2nccs2)cc1 | 13µM* | ? | ? | 4µM* | -13% | ?
O=C(O)c1ccc(S(=O)(=O)N[C@H](Cc2ccc(O)cc2)C(=O)O)cc1 | · | · | -3% | -6% | · | 0%
O=C(c1cc(-c2ccc(Cl)cc2)on1)N1CCOCC1 | 3.2µM* | 0.92µM* | 0.4µM* | 1µM* | -7% | 2.7µM*
O=C(NCCc1cccnc1)c1cc(COc2ccc(F)cc2Cl)on1 | · | 0% | 8% | 6% | · | 19µM*
O=c1cc(-c2ccccc2)nc2cc(-c3ccc(Br)cc3)[nH]n12 | · | 3% | ? | ? | · | -16%
COc1ccc(C2OC(=O)CC2C(=O)NCc2ccc(Cl)cc2)cc1OC (stereo unspecified) | ? | ? | ? | ? | 1% | 17µM*
COc1cccc(/C=C2\SC(=S)N(CC(=O)N(C)C3CCS(=O)(=O)C3)C2=O)c1 (stereo unspecified) | · | 5% | -1% | -2% | · | 11µM*
O=C1c2ccccc2NC(c2ccc(-c3ccc(F)cc3)o2)N1O (stereo unspecified) | · | ? | 2.8µM* | 2% | · | ?
CCCn1cnnc1CNC(=O)C1CCC(=O)N(CCc2cccc(F)c2)C1 (stereo unspecified) | · | -4% | -3% | -1% | · | 1%
O=C(NC(=S)Nc1nc2c(s1)CCCC2)c1ccccc1 | 2µM* | 5.2µM* | 4µM* | ? | -6% | 3.4µM*
CC(=O)NC(Cc1cccc(F)c1)C(=O)NC1CCN(C(=O)c2ccc(C)cc2)CC1 (stereo unspecified) | · | 0% | -7% | -6% | -2% | 1%
Cc1ccc2c(CNCc3ccc(C)o3)c(C(=O)O)n(Cc3ccccc3C)c2c1 | · | · | · | · | · | -13%
Brc1ccc(/C=C/C=N/Nc2nc3ccccc3s2)cc1 | -18% | 2% | ? | · | -3% | 9.5µM*
Cc1ccc(C(=O)N2CCC(C)CC2)cc1NC(=O)c1nsc2ccccc12 | · | · | · | · | · | -21%
Cc1ccccc1Nc1c(-c2ccco2)nc2c(C)cccn12 | 16µM* | · | · | · | · | 13µM*
COc1cc(NC(=O)C2CCN(S(=O)(=O)c3c(C)noc3/C=C/c3c(C)cc(C)cc3C)CC2)cc(OC)c1 | · | · | · | · | · | 1%
SMILES | SMN2 splice up | ELG1 genotoxic | NPC1 promoter act | Rab9 promoter act | KinaseGlo FLuc | FLuc modulator
COC(=O)C1CCN(C(=O)/C=C/c2ccc(OC)cc2)CC1 | · | 2.3µM* | 0.28µM* | 1.1µM* | 0% | 21µM*
COC(=O)c1ccc(N2C(=O)CC(SCCN)C2=O)cc1 (stereo unspecified) | 11µM* | 12µM* | ? | ? | 1% | ?
Cc1cccc(C)c1N/C=C/c1onc(C)c1[N+](=O)[O-] | -1% | · | · | · | -1% | 3%
CCCCC(CC)CNC(=O)c1ccc2c(=O)n(CCOC)c(=O)[nH]c2c1 (stereo unspecified) | 4µM* | · | · | · | · | -5%
CCOc1ccc(N2CC(C(=O)NC3CCSC3=O)CC2=O)cc1 (stereo unspecified) | · | -1% | -6% | -3% | · | -1%
O=C(Nc1ccc(C(=O)Oc2ccccc2)c(O)c1)c1ccco1 | ? | ? | ? | 2.2µM* | -24% | 7.6µM*
Cc1nc2sc(C(N)=O)c(N)c2c(C)c1CC(=O)c1ccccc1 | 24% | -6% | 3.5µM* | 2.8µM* | 1% | 17µM*
CSc1ncccc1C(=O)Nc1ccncc1 | · | 2% | 12% | -5% | · | 3%
O=C(O)C1CC2(C1)CC(C(=O)O)C2 (stereo unspecified) | -18%[9.22 µM] | · | · | · | -6%[7.66 µM] | ·
CCOC(=O)c1c(NC(=O)CSc2cn(CCNC(=O)c3ccc(OC)c(OC)c3)c3ccccc23)sc2c1CCCC2 | 1% | · | · | · | · | -5%
Cc1cccn2c(=O)c3cc(C#N)c(=O)n(-c4nnc(SCc5ccccc5F)s4)c3nc12 | -3% | · | · | · | · | 4%
Cc1cc(C)n(-c2ccc(C(=O)NC3=NCCS3)cc2)n1 | ? | ? | ? | 3.2µM* | -3% | 15µM*
CCOC(=O)c1c(C)[nH]c(C(=O)N/N=C\c2ccccc2O)c1C | -78% | ? | -7% | -6% | -1% | 6.7µM*
Cc1cc(=O)[nH]c(N/N=C/c2cccs2)n1 | 6% | 8% | 12% | 12% | -6% | 17µM*
COc1cc(CNCCNC(=O)c2nonc2N)ccc1OCc1ccc(Cl)cc1 | -75% | 4% | -3% | -8% | 4% | -1%
CC1CCC2(CC1)NC(=O)N(CC(=O)N1CCN(S(=O)(=O)c3ccc4c(c3)CCC4)CC1)C2=O (stereo unspecified) | · | 0% | 1%[1.84 µM] | -4% | · | 3%
NS(=O)(=O)c1cccc(NC(=O)c2cccc(-c3ccc(O)cc3)c2)c1 | · | 1% | 1% | -1% | · | 17µM*
COc1ccc(CCNC(=O)CCCn2c(=O)c3ccccc3n(CC(=O)Nc3ccccc3C)c2=O)cc1OC | 4% | · | · | · | · | -2%
CN(C)S(=O)(=O)c1cccc(NC(=O)c2c[nH]c3ccccc23)c1 | · | -12% | 15% | 17% | · | 21µM*
